Source: PubChem BioAssay AID686979 (National Center for Advancing Translational Sciences (NCATS), 2013)
Out of some 420,000 compounds screened, about 50,000 (12%) were called active. Not shown: some 26% with an inconclusive outcome. The entries come from a sample that favours actives as a whole. Values without a mark were called inactive. The call rests on the fitted dose curve; in most records, active means well fitted inhibition curve with a large enough effect; inconclusive means small, poorly fitted or top-dose-only effect; inactive means flat fitted curve, though single readings scatter.

Assay: qHTS for Inhibitors of human tyrosyl-DNA phosphodiesterase 1 (TDP1): qHTS in cells in presence of CPT; further: nearly all actives have a fitted effect of over 55% in size
Details: chicken DT40 Tdp1-/-;hTDP1 cells + 20 nM CPT, ATP luminescence, 48 h; series mostly up to 46.2 µM; activity change, negative = growth inhibition: at the top concentration
Procedure, shortened: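 Cell growth measured by CellTiter-Glo luminescence after a minimum 48 h, 37 C compound exposure with 20 nM CPT in Tdp1-knockout DT40 cells stably expressing hTDP1, seeded 400/well; qHTS titration format.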
On the % scale 0 is the no-effect control and ±100 the full control effect; potency means the concentration at half of the fitted maximal effect.

SMILES | activity change, negative = growth inhibition [%] | Potency
CC(NC(=S)Nc1ccccc1)C(c1cccs1)N1CCOCC1 (stereo not drawn) | -28.1 | 
COc1ccc(Cl)cc1NC(=O)CSc1nc(-c2cccs2)cc(C(F)(F)F)n1 |  | 23.1 µM (active)
CC1CCCN(S(=O)(=O)c2ccc(C(=O)Nc3nnc(-c4ccncc4)o3)cc2)C1 (stereo not drawn) |  | 11.6 µM (active)
Cc1c[n+]([O-])ccc1[N+](=O)[O-] | -29.1 | 
Cc1ccc(NNC(=O)c2cccs2)cc1Cl | -23.8 | 
Cc1cc(NC(=O)CCC(=O)N(Cc2ccccc2)C(C(=O)NC2CCCC2)c2ccc(C)o2)no1 (stereo not drawn) | -23.4 | 
Cc1nn(Cc2ccccc2)c(C)c1C(=O)NCCCN1CCCC1=O | 4.85 | 
COC1=C/C(=C/c2c(N)n3nc(CC(=O)N4CCOCC4)sc3nc2=O)C=CC1=O | -0.843 | 
O=C(CCN1C(=O)/C(=C/c2cccs2)SC1=S)NNC(=O)c1cccc(O)c1 | 3.46 | 
CCN(CC)C(=O)Cn1cc(S(=O)(=O)CC(=O)NCc2ccc3c(c2)OCO3)c2ccccc21 | -2.09 | 
Cc1cccc(C(=O)N2CCc3cc(CNC(=O)Cc4ccc(F)cc4)ccc32)c1 |  | 16.4 µM (active)
CC1CCN(CCCn2c(SCC(=O)NC3CCCC3)nc3ccccc3c2=O)CC1 |  | inactive
c1ccc(-c2cc(-c3nnc4sc(-c5ccccn5)nn34)[nH]n2)cc1 |  | 11.6 µM (active)
COc1ccccc1NC(=O)c1ccc2nc(N3C(=O)CCC3=O)sc2c1 | -8.2 | 
Cc1cc2nc(C(F)(F)F)cc(-c3cccs3)n2n1 | -2.35 | 
CC(C#N)(NC(=O)CN1CCN(S(=O)(=O)c2cc(C(F)(F)F)ccc2Cl)CC1)C1CC1 (stereo not drawn) | -37.5 | 
CCc1nnc(NC(=O)C2CCCN2S(=O)(=O)c2ccccc2)s1 (stereo not drawn) | -10.1 | 
CC(NC(=O)COc1ccc(-c2ccccc2)cc1)C1CCCO1 (stereo not drawn) |  | 20.6 µM (active)
COC(=O)c1ccc(CNC(=O)C2CCC(=O)N(Cc3cccc(F)c3)C2)cc1 (stereo not drawn) | 1.7 | 
O=C(NCCc1ccccn1)c1nc(Cn2cc([N+](=O)[O-])cn2)no1 | 5.17 | 
COc1ccc(C(N)c2csc(NC(=O)Nc3cccc(C(F)(F)F)c3)n2)cc1 (stereo not drawn) |  | 18.4 µM (active)
CCN(C(=O)CSc1cccc[n+]1[O-])c1ccccc1 | -16 | 
O=C(c1cc2ccccc2s1)N1CCN(c2ccccn2)CC1 | -10.5 | 
CCOC(=O)C1C(c2ccc(OC)c(OC)c2)c2c([nH][nH]c2=O)CC1(C)O (stereo not drawn) | -6.37 | 
CCCc1cc(=O)n2[nH]c(C)c(-c3ccc(Cl)cc3)c2n1 |  | 20.6 µM (active)
O=C(CCc1ccccc1)NNC(=O)c1ccc(Br)cc1 | 24.8 | 
O=C(NCCS(=O)(=O)NCc1ccc(F)cc1)c1ccccc1 | -16.7 | 

SMILES | activity change, negative = growth inhibition [%] | Potency
CN(CC(=O)Nc1c(Cl)cccc1Cl)C(=O)c1ccncc1 | 3.22 | 
CC(NC(=S)NC1CCCCC1)C(c1ccccc1)N1CCOCC1 (stereo not drawn) | -22.3 | 
CCOC(=O)c1c(NC(=O)COc2cc(C)ccc2C(C)C)sc(C)c1C | -14.5 | 
CCCNC(=O)c1ccc(Cl)c(Cl)c1 | -22 | 
COc1ccc(C(C)C)cc1-c1ccc2nncn2c1 | -1.77 | 
COc1ccc(-c2nn3c(-c4ccc(OC)cc4)nnc3c3ccccc23)cc1 | -23.6 | 
CCOC(=O)N1CCC(NC(=O)Cn2cc3c(n2)CCCCC3)CC1 | -15.7 | 
COc1ccccc1CNC(=O)CS(=O)(=O)c1cccc2nsnc12 | -18.4 | 
COc1ccc(OC)c2[nH]c(=O)c(CCNC(=O)C(C)(C)C)cc12 | 4.38 | 
COc1cc(CN2CCNC(=O)C2CC(=O)NCCc2ncccc2C)cc(OC)c1 (stereo not drawn) | 26.1 | 
Cc1ccc(S(=O)(=O)N2[C@@H](c3ccccc3F)C(C(=O)O)=CC[C@H]2c2ccc(Cl)cc2)cc1 | -19.3 | 
Cc1cccc(NC(=O)CSc2nc3c(oc4ccccc43)c(=O)n2-c2ccc(F)cc2)c1 | -21.8 | 
OC(CN=c1sc2ccccc2n1CC(O)COc1ccccc1)COc1ccccc1 (stereo not drawn) |  | 25.9 µM (active)
COc1ccc(NC(=O)c2cc(-c3ccc(C)cc3)on2)cc1 | 9.84 | 
COc1ccc(N=Cc2c(O)[nH]c3ccccc23)cc1OC | -29 | 
COc1ccc(Cl)cc1N(CC(=O)N1CCCCC1)S(C)(=O)=O | -0.885 | 
Cc1ccc(C(=O)NCC(=O)NC2CC2)cc1 | -25.1 | 
COc1cc(C)ccc1OCC(=O)OCC(=O)c1ccc[nH]1 | 11.1 | 
COC(=O)c1sccc1NC(=O)c1cc(OC)c(OC)c(OC)c1 | -25.4 | 
CCN(c1ccccc1)S(=O)(=O)c1cc2c(cc1C)n(C)c(=O)c(=O)n2C | 11.4 | 
O=c1cc(-c2ccccc2)[nH]c2cc(F)ccc12 |  | 0.92 µM (active)
O=C1c2ccccc2C(=O)N1CCCCCCN1C(=O)c2ccccc2C1=O | -18 | 
Cn1c(=O)cc(SCC(=O)N2CCCC2)c2cc(Cl)ccc21 | -6 | 
CC(=O)c1ccc(N2CCN(CC(=O)Nc3ccccc3N3CCOCC3)CC2)cc1 |  | 14.6 µM (active)
COc1ccc(CCNS(=O)(=O)c2ccc(Cl)s2)cc1OC | -20.2 | 
O=C(c1cc(C2CCCCN2S(=O)(=O)c2ccccc2)on1)N1CCOCC1 (stereo not drawn) | -14.5 | 
